The whole screen tested about 290,000 compounds, of which about 570 (0.2%) were called active. Inconclusive results (about 1%) are left out. Cut-off read from the data, not from the text of the source: active = inhibition mostly above about 51% (no sharp cut-off); inconclusive = no clear call, values can overlap the other calls; inactive = mostly below about 53%. Shown is part of a subset that was picked to be rich in actives.
Biological target: Voltage-dependent N-type calcium channel subunit alpha-1B (Homo sapiens) (UniProt Q00975)
Assay: disruptors of CaV2.2 binding to Mint1 – biochemical, HTRF (AID 2073)
Details: HTRF protein-protein interaction, Mint1-CaV2.2; at 20 µM; stronger effect = higher value

Voltage-dependent N-type calcium channel subunit alpha-1B (Homo sapiens), sequence (Q00975 whole entry, looked up): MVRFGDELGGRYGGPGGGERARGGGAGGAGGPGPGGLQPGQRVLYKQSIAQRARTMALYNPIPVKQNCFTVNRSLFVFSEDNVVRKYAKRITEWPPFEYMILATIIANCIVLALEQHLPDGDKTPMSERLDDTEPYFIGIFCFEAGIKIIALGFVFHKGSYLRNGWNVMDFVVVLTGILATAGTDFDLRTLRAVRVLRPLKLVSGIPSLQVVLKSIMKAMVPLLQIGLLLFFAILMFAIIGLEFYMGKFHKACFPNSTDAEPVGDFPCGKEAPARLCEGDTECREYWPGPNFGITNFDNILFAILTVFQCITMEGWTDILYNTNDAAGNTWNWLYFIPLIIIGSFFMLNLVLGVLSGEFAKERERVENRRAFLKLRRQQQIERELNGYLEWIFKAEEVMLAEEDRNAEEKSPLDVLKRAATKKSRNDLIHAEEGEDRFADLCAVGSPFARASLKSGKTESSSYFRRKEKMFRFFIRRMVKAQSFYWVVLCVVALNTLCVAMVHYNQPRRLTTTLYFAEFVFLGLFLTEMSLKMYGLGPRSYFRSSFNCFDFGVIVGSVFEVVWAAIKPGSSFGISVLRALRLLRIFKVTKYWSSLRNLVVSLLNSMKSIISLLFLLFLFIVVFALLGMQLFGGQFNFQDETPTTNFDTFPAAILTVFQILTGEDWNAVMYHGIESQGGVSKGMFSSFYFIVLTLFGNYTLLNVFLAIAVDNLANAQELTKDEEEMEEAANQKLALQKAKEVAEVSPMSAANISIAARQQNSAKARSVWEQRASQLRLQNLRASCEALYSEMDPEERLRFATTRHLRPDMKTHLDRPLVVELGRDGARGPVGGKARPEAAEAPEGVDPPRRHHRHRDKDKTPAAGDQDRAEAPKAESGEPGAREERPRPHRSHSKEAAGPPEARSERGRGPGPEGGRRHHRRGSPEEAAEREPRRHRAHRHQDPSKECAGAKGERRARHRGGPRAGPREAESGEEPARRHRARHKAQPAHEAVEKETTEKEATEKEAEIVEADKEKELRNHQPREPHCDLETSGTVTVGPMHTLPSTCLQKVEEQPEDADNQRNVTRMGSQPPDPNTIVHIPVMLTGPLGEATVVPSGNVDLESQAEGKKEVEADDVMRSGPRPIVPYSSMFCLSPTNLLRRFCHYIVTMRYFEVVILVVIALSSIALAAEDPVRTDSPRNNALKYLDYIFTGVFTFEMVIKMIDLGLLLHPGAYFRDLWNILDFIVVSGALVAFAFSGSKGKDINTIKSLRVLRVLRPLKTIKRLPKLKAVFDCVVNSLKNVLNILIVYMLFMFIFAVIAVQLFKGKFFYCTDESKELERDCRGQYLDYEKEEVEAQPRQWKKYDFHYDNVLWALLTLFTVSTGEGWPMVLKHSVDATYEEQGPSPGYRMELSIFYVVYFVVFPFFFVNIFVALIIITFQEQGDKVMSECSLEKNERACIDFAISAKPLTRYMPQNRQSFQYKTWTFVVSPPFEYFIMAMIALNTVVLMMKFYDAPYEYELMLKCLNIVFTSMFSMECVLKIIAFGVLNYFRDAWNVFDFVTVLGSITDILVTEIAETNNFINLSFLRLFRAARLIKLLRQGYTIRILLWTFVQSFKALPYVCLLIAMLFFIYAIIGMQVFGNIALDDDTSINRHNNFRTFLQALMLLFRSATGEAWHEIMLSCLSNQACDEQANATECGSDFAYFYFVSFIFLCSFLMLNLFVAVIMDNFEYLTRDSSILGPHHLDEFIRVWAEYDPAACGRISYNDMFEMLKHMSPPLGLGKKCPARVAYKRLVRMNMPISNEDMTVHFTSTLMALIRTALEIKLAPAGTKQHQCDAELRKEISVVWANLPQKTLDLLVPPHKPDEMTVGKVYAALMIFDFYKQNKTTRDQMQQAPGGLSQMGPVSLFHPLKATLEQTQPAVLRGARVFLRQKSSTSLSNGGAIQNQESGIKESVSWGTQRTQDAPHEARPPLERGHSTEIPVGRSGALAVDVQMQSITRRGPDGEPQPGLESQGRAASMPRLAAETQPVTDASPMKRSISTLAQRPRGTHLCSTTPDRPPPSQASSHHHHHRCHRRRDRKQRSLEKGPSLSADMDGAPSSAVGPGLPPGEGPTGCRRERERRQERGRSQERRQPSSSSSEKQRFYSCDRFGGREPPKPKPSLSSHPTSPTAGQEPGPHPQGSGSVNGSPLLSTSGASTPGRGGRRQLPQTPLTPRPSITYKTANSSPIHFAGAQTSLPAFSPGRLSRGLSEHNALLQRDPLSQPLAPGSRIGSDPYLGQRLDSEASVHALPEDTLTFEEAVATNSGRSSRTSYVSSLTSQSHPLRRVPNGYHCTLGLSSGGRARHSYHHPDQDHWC

inhibition, inactive:
Fc1cccc2sc(Nc3nnc(-c4ccccc4)o3)nc12 38.5%
CC(=O)Nc1ccc(NC(=O)COC(=O)c2cnccn2)cc1 15.7%
O=c1[nH]cnc(O)c1N=Nc1ccccc1 -0.9%
Cn1c(=O)c2c(-c3ccc(C(C)(C)C)cc3)n(CC3CCCO3)cc2n(C)c1=O (centres undefined) 8.1%
NC(=O)c1ccc2nc(-c3ccccc3)c(-c3ccccc3)nc2c1 4.7%
O=S(=O)(c1ccc(F)c(F)c1)N1CCCc2ccccc21 -1.2%
CC(=O)c1ccc(N2CCN(C(=O)c3ccc(Cl)c(NC4=NC5CS(=O)(=O)CC5S4)c3)CC2)cc1 (centres undefined) 3.4%
O=C(c1ccco1)C(O)c1ccco1 (centres undefined) 16.7%
CCCNC(=O)OC[C@H]1O[C@H](CCO/N=C/c2ccc(C(=O)N3[C@H](c4ccc(C)cc4)[C@@H](C)CC[C@H]3C(=O)OC)cc2)C=C[C@@H]1Oc1ccc(OC)cc1 6.9%
CCc1cccc(CC)c1NC(=O)c1cccc(N)c1 2.5%
CCC(C(=O)NC1CC1)n1nc(C)c2c(C)n(-c3ccc(C)cc3)nc2c1=O (centres undefined) 9.6%
C=CCn1c(=NC(=O)c2cc(Cl)sc2Cl)sc2cc(S(N)(=O)=O)ccc21 27.4%
O=C(c1ccco1)N1CCN(Cc2cccc3ccccc23)CC1 3.9%
Cc1cccc(C)c1NCc1n[nH]c(=S)n1-c1ccccc1 -8.3%
CCn1cc(C(=O)O)c(=O)c2cc(F)c(N/N=C/c3ccccc3)cc21 6.4%
CCCN(CCC)CCCNC(=O)C1CCN(S(=O)(=O)c2cccc3nsnc23)CC1 -0.6%
Cc1ccc(C(=O)N/C(=C\c2ccc(-c3cccc([N+](=O)[O-])c3)o2)C(=O)NCCCN2CCOCC2)cc1 -1.4%
CCOc1ccc(NC(=O)NC(=O)N(C)S(=O)(=O)c2ccc(C)cc2)cc1 8.1%
O=C(CCN1C(=O)S/C(=C\c2ccccc2)C1=O)Nc1ccc(S(=O)(=O)Nc2nccs2)cc1 -6.5%
COc1ccc(CCN(C)C(=O)CN2C(=O)c3ccccc3S2(=O)=O)cc1OC -0.2%
Cc1ccc(NC(=O)c2nsc(Cl)c2Cl)cc1 18.9%
Cc1ccc(Nc2nc(=O)c3cccnc3s2)c(Br)c1 -13%
CC(C)c1ccc(/C=C2\SC(N3CCOCC3)=NC2=O)cc1 -2.3%
CCCc1ccc(-c2cc(C(=O)N/N=C/c3ccc([N+](=O)[O-])o3)c3ccccc3n2)cc1 27.9%
NC1=NC[C@@H](Cc2ccc(O)cc2)N1CCc1cccc(F)c1 16.7%
COc1ccc(-c2cc(-c3ccco3)[nH]c(=O)c2C#N)cc1 24.8%
NCCOc1ccc(C2CCCCC2)cc1 -11.4%
CN(C)CCNc1c(N)c(=O)oc2ccccc12 -16.1%
O=C(COC(=O)c1cc(-c2ccco2)nc2ccccc12)NCc1ccccc1 25.4%
Cc1nnc(N/N=C\c2ccc(-c3ccccc3[N+](=O)[O-])o2)n1N 45%
Cc1ccc(-c2csc(C3=C(O)CN(NC(=O)c4ccc([N+](=O)[O-])cc4)C3=N)n2)cc1 25.8%
COc1ccc(N(CC(=O)NCc2ccco2)S(C)(=O)=O)cc1 2.6%
COc1ccc(C(=O)/C=C/C(=O)N(CC(=O)NC2CCCCC2)Cc2ccccc2OC)c(O)c1 11.5%
NC(=S)n1[nH]c(-c2ccc([N+](=O)[O-])cc2)c(N=Nc2ccc(O)cc2)c1=O -5.9%
CCc1cccc(C)c1NC(=O)CSc1nc2ccc(N3C(=O)c4ccccc4C3=O)cc2s1 17.8%
Cc1ccc([N+](=O)[O-])cc1N 0%
Cc1ccc(C(=O)NCCc2nnc3ccc(NCc4ccc5c(c4)OCO5)nn23)cc1 -1.4%
COc1ccc(N/C(=N/c2nc(C)cc(C)n2)NC(=O)c2ccccc2)cc1 8.5%
COc1ccc(NC(=O)c2cc3c(CO)cnc(C)c3oc2=Nc2cccc(C)c2)c(OC)c1 10.6%
CCOc1ccc(/C=C/C2=Cc3c(sc(NC(=O)CSc4n[nH]c(N)n4)c3C#N)C(C)(C)C2)cc1 12.8%
CCC(C)NC(=S)N(CCc1ccccc1)Cc1cc2cc(OC)c(OC)cc2[nH]c1=O (centres undefined) 7.1%
COc1ccc(C2N(C(=O)c3ccccc3)CCN2C(=O)c2ccc(C)cc2)cc1 (centres undefined) -6.5%
Clc1ccc2nnnc(-c3ccccc3)c2c1 8.1%
CC(=O)Nc1ccc(C(=O)/C=C/c2ccco2)cc1 30.9%
CC(Oc1ccc(F)cc1Br)c1nc2ccccc2c(=O)[nH]1 (centres undefined) 10.2%
Cc1ccc(NC2SC(=O)N(CC(=O)O)C2=O)cc1 (centres undefined) -7.4%
Cc1ccc2c(c1)N(CCCC(=O)NCc1ccc3c(c1)OCO3)C(=O)CO2 9.3%
O=C(Nc1cccc(NC(=O)c2sc3ccccc3c2Cl)c1)c1ccco1 12.7%
Cn1c(=O)c2c(n3cnnc13)-c1ccccc1CC21CCCC1 3.5%
CCOC(=O)c1cnn(-c2cc(C)cc(C)c2)c1N 3.5%
COc1cccc(-c2nnc(Nc3nc4c(F)cccc4s3)o2)c1 43.9%
COc1ccc(N=c2ssnc2Cl)cc1 27.4%
CN1C(=O)CSC1=Nc1ccc(Br)cc1 -4.4%
CCCCOC(=O)Nc1nnc(CC)s1 3.8%
Oc1ccccc1Cn1nnc2ccccc21 7.1%

inhibition, active:
COc1cc(/C=C(/C#N)c2nc(-c3cc4ccccc4oc3=O)cs2)cc([N+](=O)[O-])c1O 80.7%
Cc1ccc(Nc2c(-c3ccccn3)nc3cc(C)ccn23)cc1 50.4%
Cc1ccc(OCC(=O)N/N=C/C=C/c2ccco2)cc1C 55.3%
CCn1cc(C(=O)O)c(=O)c2cc(F)c(N/N=C/c3ccccc3[N+](=O)[O-])cc21 58.8%
COc1ccc(Nc2nc(-c3c(C)nc4ncccn34)cs2)cc1 55.6%
COc1cc(Cl)c(C)cc1NC(=O)c1ccc2c(SCC(=O)O)c3c(nc2c1)CCCC3 53.2%
COc1ccc(N2CSC3=C(C#N)C(c4cc(OC)ccc4OC)CC(=O)N3C2)c(OC)c1 (centres undefined) 69.2%
CC(=O)Sc1nc(-c2ccccc2)[nH]c1S(=O)(=O)c1ccc(C)cc1 82.4%
N=C1C(c2nc3ccccc3s2)=C(O)CN1NC(=O)c1c[nH]c2ccccc12 53.4%

From PubChem BioAssay AID2073 (Sanford-Burnham Center for Chemical Genomics, 2009)
